About 79,000 compounds went through this panel and 15% of them were active in at least one assay; those are over-represented in the sample as a whole. The source made the active and inactive calls. Cut-off read from the data, not from the text of the source: active = growth inhibition above about 70%; inactive = the rest.
How the values were obtained:
[1] = NCI Yeast Anticancer Drug Screen. Data for the rad50 strain (AID 155);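 note: 0% = growth of vehicle-only cultures of the same strain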; conditions: S. cerevisiae rad50 strain growth inhibition; at 50.0 µM; hits give high values
Summary of the method: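 DNA repair mutant yeast, compound exposure, growth read-out; inhibition is taken relative to vehicle.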

[2] = NCI Yeast Anticancer Drug Screen. Data for the mec2-1 strain (AID 157); conditions: S. cerevisiae mec2-1 strain, at 50.0 µM, hits give high values
Summary of the method: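 Growth inhibition is read against vehicle-treated controls after compound exposure of the mec2-1 yeast strain, which is defective in DNA damage repair or cell cycle control.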

[3] = NCI Yeast Anticancer Drug Screen. Data for the sgs1 mgt1 strain (AID 161);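 note: 0% = growth of cultures given vehicle only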; conditions: S. cerevisiae sgs1 mgt1 strain, at 50.0 µM, hits give high values
Summary of the method: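 Percent growth inhibition was derived by comparing compound-exposed mutant yeast with vehicle-exposed cultures. The strain carries alterations in DNA damage repair.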

[4] = NCI Yeast Anticancer Drug Screen. Data for the cln2 rad14 strain (AID 165);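 note: 0% = growth equal to vehicle treated cultures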; conditions: S. cerevisiae cln2 rad14 strain, at 50.0 µM, hits give high values
Summary of the method: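 Growth inhibition, relative to vehicle-treated controls, is the read-out. The test organism is a yeast strain with defined genetic alterations, cln2 rad14.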

[5] = NCI Yeast Anticancer Drug Screen. Data for the bub3 strain (AID 167); conditions: S. cerevisiae bub3 mutant strain, at 50.0 µM, hits give high values
Summary of the method: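 In this screen, a yeast mutant lacking normal mitotic checkpoint function is challenged with compound. Relative growth versus vehicle gives the inhibition value.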

[6] = NCI Yeast Anticancer Drug Screen. Data for the mlh1 rad18 strain (AID 175); conditions: S. cerevisiae mlh1 rad18 strain growth inhibition; at 50.0 µM; hits give high values
Summary of the method: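 Cells of a genetically altered yeast strain, deficient in DNA damage repair, were treated with compound. Their growth was then compared with that of vehicle-treated cultures to give inhibition.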

Measured: growth inhibition

Cc1cc(=O)[nH]c(NN2C(Cl)C(=O)C2c2c(O)ccc3ccccc23)n1 (stereo not drawn)
inactive: [1] -8.2% | [2] -10.6% | [3] -0.75% | [4] 13.3% | [5] 0.7% | [6] -32.8%

O=C(c1ccccc1)C(N=Nc1ccccc1)(c1ccccc1)c1ccccc1
inactive: [1] 4.15% | [2] -6% | [3] -1.8% | [4] -7.05% | [5] -0.85% | [6] 21.6%

CC(O)C(C)NC(C)C(C)O (stereo not drawn)
inactive: [1] 0.4% | [2] -0.35% | [3] -30.8% | [4] 15.3% | [5] 12.1% | [6] -2.85%

CNCSc1ccccc1
inactive: [1] -6.6% | [2] -19.9% | [3] -1.75% | [4] -11.6% | [5] -30.1% | [6] -1.45%

O=C(O)CCC1CC1C(=O)c1ccccc1 (stereo not drawn)
inactive: [1] 15.2% | [2] 5.55% | [3] -3.85% | [4] -37% | [5] -28.6% | [6] 17.9%

COC(=O)CCBr
inactive: [1] -19.8% | [2] 8.15% | [3] 28.8% | [4] -18.2% | [5] -1.9% | [6] 3.5%

CCOC(=O)/C(O)=C(\C#N)c1cc(C)ccc1C
inactive: [1] -7.5% | [2] -14.6% | [3] -2.7% | [4] 0.45% | [5] -0.45% | [6] 10.8%

C=CCOCn1cc(C)c(=O)[nH]c1=O
inactive: [1] 5.6% | [2] 17.4% | [3] 36.4% | [4] 5.5% | [5] 6.5% | [6] 17.4%

Nc1ncc2c(n1)-c1ccccc1OC2N1CCOCC1 (stereo not drawn)
inactive: [1] 28% | [2] 2.15% | [3] -0.45% | [4] 2% | [5] -22.6% | [6] -7.8%

Clc1ccc(C=Nc2ccccc2)c(Cl)c1
inactive: [1] 23.9% | [2] 10.8% | [3] 20.9% | [4] 11.5% | [5] -2.75% | [6] 26.6%

O=C(O)c1cccc(-c2nn[nH]n2)c1
inactive: [1] 2.75% | [2] 0.5% | [3] -4.55% | [4] -55% | [5] 0.25% | [6] -2.7%

CSCCC(O)C(=O)O (stereo not drawn)
inactive: [1] 21.8% | [2] -7.4% | [3] 19.5% | [4] 28.2% | [5] -2.55% | [6] 17%

OC(CC1=NCCS1)(c1ccccc1)c1ccccc1
active: [1] 98% | [2] 98.8% | [3] 96.8% | [4] 98.1% | [5] 98.2% | [6] 98.2%

CCCCC(C(=O)O)C(C)CC (stereo not drawn)
inactive: [1] 35% | [2] 12.2% | [3] 18.8% | [4] 22.3% | [5] 36.5% | [6] 29.6%

CC(=O)OC1CC[C@@]2(C)C(CC[C@]3(C)C2CC=C2[C@@H]4C(C)[C@H](C)CCC4(C)CCC23C)[C@@]1(C)C(=O)O (stereo partly drawn)
inactive: [1] 1.05% | [2] 14.8% | [3] 16.4% | [4] 3.25% | [5] 48.1% | [6] 16.4%

COC(=O)C(C(=O)C(=O)Nc1ccc(C(F)(F)F)cc1[N+](=O)[O-])c1csc(-n2nc(-c3ccccc3)cc2-c2ccccc2)n1 (stereo not drawn)
inactive: [1] 19.9% | [2] 18.6% | [3] 42.5% | [4] -13.2% | [5] 23.4% | [6] 1.6%

CCCCNC(=O)/N=C/c1c(O)c2ccccc2oc1=O
inactive: [1] 7.9% | [2] -10.1% | [3] -13.4% | [4] -1.5% | [5] -42.5% | [6] -16.6%

C1=CC2C3CSCC3C1C1CC21 (stereo not drawn)
inactive: [1] 7.95% | [2] -7.85% | [3] -4.4% | [4] -35.1% | [5] -17% | [6] -3.05%

CN(C)Cc1cc(CN(C)C)cc(CN(C)C)c1
inactive: [1] 0.3% | [2] 15.8% | [3] 3.45% | [4] -22.9% | [5] -11.2% | [6] -19.8%

O=[N+]([O-])c1cccc(N=C(c2ccccc2)N(O)c2ccccc2)c1
inactive: [1] 1.8% | [2] -19.2% | [3] 0.85% | [4] 31.9% | [5] 10.9% | [6] 15.8%

N#CC1=C(O)NC(O)=C(C#N)C12C(=O)Nc1ccccc12
inactive: [1] 4.1% | [2] 2.85% | [3] 2.05% | [4] 3.15% | [5] 13.2% | [6] 10.3%

COc1cc(-c2ccc(N=Nc3ccc(N)nc3N)c(OC)c2)ccc1N=Nc1ccc(N)nc1N
inactive: [1] 6.9% | [2] -3.9% | [3] 23.3% | [4] 12.4% | [5] -1.45% | [6] 11.7%

NC(=O)NC1CC1c1ccccc1 (stereo not drawn)
inactive: [1] -6.6% | [2] 4.1% | [3] -2.7% | [4] 22.1% | [5] -10.3% | [6] -1.45%

O=C(Nc1cc(-c2ccccc2)nn1-c1ccccc1)c1ccc(Cl)cc1
inactive: [1] -16.4% | [2] -19.9% | [3] -17.8% | [4] 15.2% | [5] -29.1% | [6] -9.65%

c1ccn2c(CCc3nnc4ccccn34)nnc2c1
inactive: [1] -1.75% | [2] -8.4% | [3] -6.35% | [4] -18.3% | [5] -1.9% | [6] -13.1%

CCN(CC)CCOC(=O)C1c2ccccc2Oc2ccccc21
inactive: [1] 25.2% | [2] -31.5% | [3] 9.1% | [4] 13.9% | [5] 21.4% | [6] 15.3%

CC1CCCCC(=O)N1 (stereo not drawn)
inactive: [1] 11.6% | [2] 13.4% | [3] 27.7% | [4] 5.1% | [5] 18.6% | [6] -1.35%

CCNc1cc2oc(=O)cc(C)c2cc1C
inactive: [1] -30.7% | [2] -22.5% | [3] -11.4% | [4] 8.05% | [5] -19% | [6] -28.2%

O=C(O)c1cccc(S(=O)(=O)NCCO)c1
inactive: [1] -11.3% | [2] -8.25% | [3] -20.8% | [4] -1.9% | [5] -36.1% | [6] 8.5%

COc1cc(OC)c2c(=O)cc(-c3ccc(OC)c(OC)c3OC)oc2c1
inactive: [1] -31.8% | [2] -23.6% | [3] -30.1% | [4] -2.3% | [5] -18.4% | [6] -40.5%

NC(=O)NNC(=O)c1nc[nH]c1[N+](=O)[O-]
inactive: [1] -24.2% | [2] -3.3% | [3] 11.6% | [4] -15.9% | [5] -18.2% | [6] -13.3%

CCCSc1nnc(SCCC)c2[nH]cnc12
inactive: [1] 0.85% | [2] -5.45% | [3] 0.95% | [4] -22.3% | [5] 2.4% | [6] -8.7%

Clc1ccc(CSc2cnnc(SCc3ccc(Cl)cc3)c2SCc2ccc(Cl)cc2)cc1
inactive: [1] -11.4% | [2] 15.2% | [3] -10.9% | [4] -60% | [5] -3.75% | [6] -30.4%

Cc1nc(CC#N)n[nH]1
inactive: [1] 24.5% | [2] 18% | [3] 17.1% | [4] 11.3% | [5] 24.8% | [6] 19.7%

COc1ccc2c(c1)C/C(=C\c1cccc3ccccc13)C2=O
inactive: [1] -51.9% | [2] -19.3% | [3] -0.15% | [4] -23.1% | [5] 28.1% | [6] -0.7%

Nc1ncnc2c1ncn2C1OC(C(=O)OCCO)C(O)C1O (stereo not drawn)
inactive: [1] -16.6% | [2] -19.8% | [3] -12.6% | [4] -12.2% | [5] -11.2% | [6] -22.9%

O=P(O)(O)CN1CCN(CP(=O)(O)O)CCN(CP(=O)(O)O)CCN(CP(=O)(O)O)CC1
inactive: [1] -39.9% | [2] -16.8% | [3] -8.75% | [4] 12.1% | [5] -0.05% | [6] -19.1%

CC1=CC2=NC(=O)C(c3ccccc3)C(=O)N2C=C1 (stereo not drawn)
inactive: [1] -1.05% | [2] -27.4% | [3] -9.95% | [4] 12.8% | [5] 7.5% | [6] -19.8%

Source: PubChem BioAssay (NCI)
